The whole screen tested about 53,000 sequences, of which about 3,700 (7%) were called active. The sample as a whole holds a higher share of actives than the screen did. A number with no mark means an inactive call.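 How the source made its calls: active means gene knockdowns whose robust z-score for IL-1 alpha signal is at least 2 or at most -2, so actives lie on both sides; inactive means the rest.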
Experiment: Components of the Cytosolic LPS Sensing Pathway: Gene Identification via Genome-wide siRNA Screen;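 further: robust z of the log signal after scaling to non-targeting control siRNA wells of the plate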
Conditions: RAW264.7 macrophages, IL-1a HTRF, actives lie on both sides, screened at 100 nM (by protocol), cells primed 5 h with Pam3CSK4 first
Outline: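 Using IL-1a HTRF as read-out, the screen measured release from RAW264.7 cells after 48h siRNA knockdown (100 nM), 5 h Pam3CSK4 priming and 24 h cytosolic LipidA. Values were expressed relative to negative-control wells as robust z-scores.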

Row | Sequence | z-score
1 | GGUGUACUGAUUUUGAAGATT against Msh3 | 0.858
2 | GAAGGUGAAGUGCAGGAAGTT against Fxyd7 | -0.081
3 | GGAGUUUGUAUCAAACUUATT against Zcchc8 | 0.0121
4 | GCCGAGUCUCAGCUUGUAATT against Dnajc3 | 0.258
5 | GGAUAUGGACUAUUCACGGTT against Dgat1 | -1.32
6 | GGCGAAAUGGUAAACCGAGTT against Adgrg2 | 0.0183
7 | GGAGCUCAUGGAAAUCUGUTT against Pfpl | 0.446
8 | GGGCUCCACUACCUAAUCATT against Gpr83 | -1.07
9 | GGCCAAUUCCAGUGAGAUGTT against Lgsn | -0.0795
10 | GGCACGAUGGUUCAUCCUUTT against Plek2 | -2.01 (active)
11 | GGCUUUGUAGCGAUAACAATT against D930030D11Rik | -0.936
12 | GCAUGUGGAGAAGAUGAGGTT against Tas2r143 | 0.793
13 | GGAUUCUGAACCUUACAGATT against Hoxd9 | 1.61
14 | GGGAAACUUCUUCAUGGGUTT against Dazap2 | 0.0384
15 | GCAAUGCAAAAGAUGCCCUTT against Chchd7 | 0.0804
16 | GGGUAUAUUUCCUUCCAGCTT against Dock4 | -0.105
17 | GCCCAUUAAUGGGAUAUAATT against Ccdc134 | 0.148
18 | GACCAUCUCCUUUACGGGCTT against Olfr71 | 0.133
19 | GGUGCUAAAGGACAUAGGUTT against Tmem177 | 3.27 (active)
20 | GGCGAAUGCGCUUCUGAUATT against BC053393 | 2.29 (active)
21 | AACUCCCUCCCUGUUGUAGTT against A4galt | -0.361
22 | GGUAAUGCUGUGGAGUCUUTT against Wdr53 | -2.59 (active)

Row | Sequence | z-score
23 | GGUACUCCUAGAACUCUACTT against 2410002F23Rik | 1.01
24 | GGAGUCUGAAGAUGACAUGTT against Rplp1 | -0.775
25 | GCUGAUAACCUGAUCAACGTT against Nars | 0.0406
26 | CGGAGUCUUCUUCUCACCUTT against A630001O12Rik | -2.82 (active)
27 | GGAGUUGAGCAAGACCAAGTT against Ccdc102a | 0.628
28 | CCAUCAUGAACACUCAACATT against Olfr462 | -2.59 (active)
29 | GGUUAUCAUACUUUUUGUGTT against Phf10 | -0.582
30 | GGUUCGACUUUCUUUGCCATT against Ola1 | -0.614
31 | GCAAUUGAAAGUGAACAAUTT against Olfr1360 | -0.935
32 | CGUAUCUUAUAUCAGGAAATT against Trem1 | 0.513
33 | GGCCUCCUAAGAGGACUCATT against Dach1 | -1.11
34 | GUCCAGAGUGACCACAUUUTT against Pemt | -0.471
35 | GGCUAUGCAUCUCCUGUCATT against Gata4 | -0.935
36 | CCGAUUUUGUGGCCUCAUGTT against Emg1 | -0.578
37 | GCGAUUGAGCAGUGAAUAATT against Fam216b | 1.06
38 | CCUGUGAAUUCAUCGUUCATT against Vps26c | 2.34 (active)
39 | CCCUUAUUGCUAGACCUAGTT against Map3k11 | -1.13
40 | GGCUCUCUUUAGAACAGACTT against Rad17 | 0.479
41 | GGAGGUCAUCAACGUGCUATT against Nucb1 | -0.339
42 | GCAGAUGUAAAUAGCAAAATT against Apc | 0.955
43 | GCAUGAUGGUGCGCUUAAGTT against Ngdn | -0.187
44 | GCAUAUAAUGUCUAACUCGTT against Eml4 | -0.0328

Row | Sequence | z-score
45 | CGCAAAAACUGGUGUAACCTT against Arhgef1 | -0.958
46 | GCCUCCAACUGAACAAAUUTT against Tnfrsf14 | 0.0618
47 | GGGAGAAAUGCCUUUAGUCTT against Erfe | 3.79 (active)
48 | GGUCGAAAUGAUCUCCAACTT against Poli | -0.687
49 | GGGCAAUCUGAGCAAUUGUTT against Wnt7b | -0.213
50 | GAGGGACUGUAAUGUUGACTT against Olfr560 | 0.0877
51 | GGAAAGAUAGAAGACAAACTT against Spry4 | -0.0777
52 | GGACAAGACCAUCUUCGAUTT against Sectm1a | 0.21
53 | GGUUCAGGUUCUUCUAAAATT against Cd109 | 1.42
54 | GGCUGAAAAUGGGAAGCUUTT against Gm5069 | 0.0536
55 | GGGAGUUAUUUAAGAUUCUTT against Has1 | 0.0567
56 | GCCAUACGAUCUGCAUUUCTT against Zbtb38 | -1.85
57 | CCGGGAAAGAACUCCUAAGTT against Wnt8b | 0.0331
58 | GGAGACCCUGGUGAGAAGATT against Emid1 | 0.26
59 | GGAGAUCUCAGAGAGUGAGTT against Atn1 | -2.52 (active)
60 | GCCAAACACUCGACUCUAATT against Gm11733 | -0.823
61 | GCCGUACCGGAUUUUUUUCTT against Smyd3 | 4 (active)
62 | GGAAUUCUACCUGAAAAUCTT against Arel1 | 0.122
63 | GGUGAUAAAGCUAUGUAUUTT against Ccn2 | 0.147
64 | CCGAGAGGUUUAAGGUCUCTT against Nsg1 | 1.18
65 | CCCUUUAGCUUCCUAAUGUTT against Rhag | 0.11
66 | GCCCAUCUUAGCAUUCUCUTT against Aldh4a1 | -1.91

Row | Sequence | z-score
67 | GGCAGCUGGAAAGACAAAATT against Snca | 1.19
68 | GGUCCAAGAGAAAUGUGUATT against Hacd4 | -2.55 (active)
69 | GCGACUUCGCUAUAUCAAGTT against Samhd1 | 1.65
70 | GCUGAAUCACUACCAGUCATT against Zfp462 | 1.27
71 | GGUUCUGAAAUGCAUGGAGTT against Rnf6 | 1.76
72 | GCCCGCACAAUCGUACUUUTT against Ccl28 | -1.2
73 | GGAGAGAAACUGCGUGUAATT against Sla | 1.46
74 | GCGGAGAGAUCAAAGCGAUTT against Iltifb | -2.05 (active)
75 | GGCUUUUGGUCUGAGAUGCTT against Snf8 | -2.04 (active)
76 | GCACUGAACUUUGUCGAUUTT against Fam122a | 0.325
77 | GGCCAACUAGGGUGUUUGUTT against Tsx | 0.182
78 | GGAAAUAUCUCUGGUAAUATT against Reln | -2.17 (active)
79 | GGAAAACUCAAAGUGCUGATT against Paqr7 | 0.512
80 | GGAGGACCUUCAGAAACUCTT against Gdap2 | 1.14
81 | GGUUGAUGAGUUUAGGUUUTT against Cpsf2 | 0.264
82 | CGGUCAUUUGAAGUAGGAATT against Pwwp3a | 0.76
83 | GACAUAUUUGGGUUUCUAATT against Vmn1r15 | -0.645
84 | GUUCUAUGGUAGACAUUAUTT against Gm5414 | -2.35 (active)
85 | GCUCACAUUGAGUGGUUGGTT against Ncbp3 | 0.542
86 | GCGGCAAGUGGACUUUUCATT against Dlc1 | -1.09
87 | GCAGCAACAUUCUUUGGAUTT against Adk | 0.986
88 | GGGAUACCCGGCGUAAUCUTT against Col4a2 | 1.31

Row | Sequence | z-score
89 | CGAAAAUCAAGCGGAAUUUTT against Zmiz1 | 2.49 (active)
90 | GGUGUAUUUUUUCACUGUUTT against Olfr339 | -1.52
91 | CGAGCAUGCAUUCAAAGGATT against Lrrc3b | 1.33
92 | GGAAAUCACAUUGUCCUGCTT against 3010003L21Rik | 1.13
93 | GGCGAUGUGAAAAUCUUAATT against Xpnpep2 | 3.65 (active)
94 | GGCUUACGUGGUGUGCACUTT against Galr1 | 0.345
95 | CGGCAGAUGCAUUCAGGAUTT against Ccdc125 | 0.0172
96 | GGCUCAAGCGAAAAGCAGATT against Serping1 | -0.46
97 | GGCCAAGGAAAUAUCAAUGTT against Alg14 | 2.69 (active)
98 | GCGGAAAGGCCAAACGAUUTT against Inhbb | -0.734
99 | GCCUGUUUAGAAUUAGAGATT against Plekhs1 | 0.135
100 | UCAUUGAGAAAGGAGAAGATT against Cox17 | -0.547
101 | GGAAUCGGUGGCCAUCAAUTT against Olfr771 | 0.458
102 | GCCUAAACCUGAGUUAUAATT against Lrig1 | 2.34 (active)
103 | GCAGCACAGUACUAUCUCGTT against Ttc4 | -0.339
104 | CCAAUGGAACAUUAAGUGATT against Psma1 | -0.485
105 | GGAAGACAGGGACAAUACCTT against Car15 | -2.36 (active)
106 | CGUAUGCAGAACAACAUUUTT against Klhl2 | 1.77
107 | GGGAUCCCUUCUGGAAAAGTT against Dmrtc2 | 0.581
108 | GCUCCUACGUGUCAGCCUUTT against Skor1 | -0.815
